Experimental data reported in PubChem BioAssay AID1159580 (chemical genetic matrix, 2015).
The campaign covered roughly 5,500 compounds. About 2,000 (36%) were called active. Roughly 18% stayed inconclusive and do not appear here. This is one part of the list. Values without a mark were called inactive. Rule as the data show it: active = normalized growth mostly below about 0.91 (no sharp cut-off); inconclusive = no clear call, values can overlap the other calls; inactive = mostly above about 0.92.

Experiment: chemical genetic growth profiling, strain panel (AID 1159580);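 also: tested at 20 µM; growth read once vehicle control cultures reached saturation at 30 °C; 1 = growth at the plate median or of vehicle wells; lower values mean less growth of the strain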
Details: growth OD

CCC(c1ccc(O)cc1)C(CC)c1ccc(O)cc1 (stereo not drawn)
normalized growth (S. cerevisiae deletion strains, locus YJR075W, strain HOC1, stronger effect = lower value): 1.01
normalized growth (S. cerevisiae deletion strains, locus YKL009W, strain mrt4, stronger effect = lower value): 0.871 (active)
normalized growth (S. cerevisiae deletion strains, locus YKL068W, stronger effect = lower value): 0.99
normalized growth (S. cerevisiae deletion strains, locus YKL085W, strain MDH1 (second series), stronger effect = lower value): 0.984
normalized growth (S. cerevisiae deletion strains, locus YKL085W, strain MDH1, stronger effect = lower value): 0.984
normalized growth (S. cerevisiae deletion strains, locus YKL160W, strain elf1, stronger effect = lower value): 0.928
normalized growth (S. cerevisiae deletion strains, locus YKL190W, strain CNB1, stronger effect = lower value): 0.994
normalized growth (S. cerevisiae deletion strains, locus YKR001C, strain vps1, stronger effect = lower value): 0.99
normalized growth (S. cerevisiae deletion strains, locus YKR026C, strain gcn3, stronger effect = lower value): 0.982
normalized growth (S. cerevisiae deletion strains, locus YKR091W, strain srl3, stronger effect = lower value): 1
normalized growth (S. cerevisiae deletion strains, locus YLL001W, strain dnm1, stronger effect = lower value): 0.943
normalized growth (S. cerevisiae deletion strains, locus YLL026W, stronger effect = lower value): 0.862 (active)
normalized growth (S. cerevisiae deletion strains, locus YLL041C, strain sdh2, stronger effect = lower value): 0.976
normalized growth (S. cerevisiae deletion strains, locus YLR027C, strain aat2, stronger effect = lower value): 0.829 (active)
normalized growth (S. cerevisiae deletion strains, locus YLR039C, strain RIC1, stronger effect = lower value): 0.6 (active)
normalized growth (S. cerevisiae deletion strains, locus YLR058C, strain SHM2, stronger effect = lower value): 1
normalized growth (S. cerevisiae deletion strains, locus YLR102C, strain apc9, stronger effect = lower value): 1.01
normalized growth (S. cerevisiae deletion strains, locus YLR221C, strain rsa3, stronger effect = lower value): 0.828 (active)
normalized growth (S. cerevisiae deletion strains, locus YLR258W, strain gsy2, stronger effect = lower value): 0.902 (active)
normalized growth (S. cerevisiae deletion strains, locus YLR262C, strain YPT6 (second series), stronger effect = lower value): 0.396 (active)
normalized growth (S. cerevisiae deletion strains, locus YLR262C, strain YPT6, stronger effect = lower value): 0.575 (active)
normalized growth (S. cerevisiae deletion strains, locus YLR268W, strain sec22, stronger effect = lower value): 0.912
normalized growth (S. cerevisiae deletion strains, locus YLR320W, strain mms22, stronger effect = lower value): 0.868 (active)
normalized growth (S. cerevisiae deletion strains, locus YLR330W, strain CHS5, stronger effect = lower value): 1.01
normalized growth (S. cerevisiae deletion strains, locus YLR342W, strain FKS1 (second series), stronger effect = lower value): 0.962
normalized growth (S. cerevisiae deletion strains, locus YLR342W, strain FKS1, stronger effect = lower value): 0.938
normalized growth (S. cerevisiae deletion strains, locus YLR357W, strain rsc2, stronger effect = lower value): 0.984
normalized growth (S. cerevisiae deletion strains, locus YLR370C, strain arc18, stronger effect = lower value): 0.993
normalized growth (S. cerevisiae deletion strains, locus YLR371W, strain rom2, stronger effect = lower value): 1.01
normalized growth (S. cerevisiae deletion strains, locus YLR384C, strain iki3, stronger effect = lower value): 1.01
normalized growth (S. cerevisiae deletion strains, locus YLR418C, strain cdc73, stronger effect = lower value): 0.871
normalized growth (S. cerevisiae deletion strains, locus YML016C, strain PPZ1, stronger effect = lower value): 0.996
normalized growth (S. cerevisiae deletion strains, locus YML032C, strain rad52, stronger effect = lower value): 0.935
normalized growth (S. cerevisiae deletion strains, locus YML120C, strain ndi1, stronger effect = lower value): 0.733 (active)
normalized growth (S. cerevisiae deletion strains, locus YML124C, strain tub3, stronger effect = lower value): 1.01
normalized growth (S. cerevisiae deletion strains, locus YMR058W, strain fet3, stronger effect = lower value): 0.864 (active)
normalized growth (S. cerevisiae deletion strains, locus YMR078C, strain ctf18, stronger effect = lower value): 0.994
normalized growth (S. cerevisiae deletion strains, locus YMR125W, strain sto1, stronger effect = lower value): 1.01
normalized growth (S. cerevisiae deletion strains, locus YMR129W, stronger effect = lower value): 0.957
normalized growth (S. cerevisiae deletion strains, locus YMR205C, strain PFK2, stronger effect = lower value): 0.844 (active)
normalized growth (S. cerevisiae deletion strains, locus YMR223W, strain ubp8, stronger effect = lower value): 0.94
normalized growth (S. cerevisiae deletion strains, locus YMR231W, strain pep5, stronger effect = lower value): 1.01
normalized growth (S. cerevisiae deletion strains, locus YMR263W, strain SAP30, stronger effect = lower value): 0.973
normalized growth (S. cerevisiae deletion strains, locus YMR307W, strain GAS1, stronger effect = lower value): 0.592 (active)
normalized growth (S. cerevisiae deletion strains, locus YNL067W, strain RPL9B, stronger effect = lower value): 0.956
normalized growth (S. cerevisiae deletion strains, locus YNL071W, strain lat1, stronger effect = lower value): 0.786 (active)
normalized growth (S. cerevisiae deletion strains, locus YNL128W, strain TEP1, stronger effect = lower value): 1.02
normalized growth (S. cerevisiae deletion strains, locus YNL153C, strain GIM3, stronger effect = lower value): 0.982
normalized growth (S. cerevisiae deletion strains, locus YNL209W, strain ssb2, stronger effect = lower value): 0.976
normalized growth (S. cerevisiae deletion strains, locus YNL233W, strain BNI4, stronger effect = lower value): 0.974
normalized growth (S. cerevisiae deletion strains, locus YNL248C, strain rpa49, stronger effect = lower value): 0.942
normalized growth (S. cerevisiae deletion strains, locus YNL250W, strain rad50, stronger effect = lower value): 0.985
normalized growth (S. cerevisiae deletion strains, locus YNL271C, strain bni1, stronger effect = lower value): 0.985
normalized growth (S. cerevisiae deletion strains, locus YNL298W, strain CLA4, stronger effect = lower value): 0.912
normalized growth (S. cerevisiae deletion strains, locus YNL307C, strain MCK1, stronger effect = lower value): 0.877 (active)
normalized growth (S. cerevisiae deletion strains, locus YNL322C, strain KRE1 (second series), stronger effect = lower value): 0.985
normalized growth (S. cerevisiae deletion strains, locus YNL322C, strain KRE1, stronger effect = lower value): 1.01
normalized growth (S. cerevisiae deletion strains, locus YNR049C, strain mso1, stronger effect = lower value): 1
normalized growth (S. cerevisiae deletion strains, locus YNR052C, strain pop2, stronger effect = lower value): 0.938
normalized growth (S. cerevisiae deletion strains, locus YOL006C, strain TOP1, stronger effect = lower value): 0.769
normalized growth (S. cerevisiae deletion strains, locus YOL012C, strain htz1): 1.31
normalized growth (S. cerevisiae deletion strains, locus YOL147C, strain pex11, stronger effect = lower value): 0.997
normalized growth (S. cerevisiae deletion strains, locus YOR001W, strain rrp6, stronger effect = lower value): 0.808 (active)
normalized growth (S. cerevisiae deletion strains, locus YOR061W, strain CKA2, stronger effect = lower value): 0.984
normalized growth (S. cerevisiae deletion strains, locus YOR069W, strain VPS5, stronger effect = lower value): 0.999
normalized growth (S. cerevisiae deletion strains, locus YOR070C, strain gyp1, stronger effect = lower value): 0.942
normalized growth (S. cerevisiae deletion strains, locus YOR080W, strain dia2, stronger effect = lower value): 0.974
normalized growth (S. cerevisiae deletion strains, locus YOR083W, strain WHI5, stronger effect = lower value): 0.899
normalized growth (S. cerevisiae deletion strains, locus YOR106W, strain vam3, stronger effect = lower value): 0.804 (active)
normalized growth (S. cerevisiae deletion strains, locus YOR136W, strain idh2, stronger effect = lower value): 0.996
normalized growth (S. cerevisiae deletion strains, locus YOR144C, strain elg1, stronger effect = lower value): 1.01
normalized growth (S. cerevisiae deletion strains, locus YOR184W, strain ser1, stronger effect = lower value): 0.761 (active)
normalized growth (S. cerevisiae deletion strains, locus YOR265W, strain rbl2, stronger effect = lower value): 0.966
normalized growth (S. cerevisiae deletion strains, locus YOR270C, strain vph1, stronger effect = lower value): 0.792
normalized growth (S. cerevisiae deletion strains, locus YOR290C, strain snf2, stronger effect = lower value): 0.953
normalized growth (S. cerevisiae deletion strains, locus YOR316C, strain cot1, stronger effect = lower value): 1.01
normalized growth (S. cerevisiae deletion strains, locus YPL051W, strain arl3, stronger effect = lower value): 0.849 (active)
normalized growth (S. cerevisiae deletion strains, locus YPL055C, strain LGE1, stronger effect = lower value): 0.979
normalized growth (S. cerevisiae deletion strains, locus YPL078C, strain atp4, stronger effect = lower value): 0.895
normalized growth (S. cerevisiae deletion strains, locus YPL106C, strain sse1, stronger effect = lower value): 0.93
normalized growth (S. cerevisiae deletion strains, locus YPL240C, strain hsp82, stronger effect = lower value): 0.971
normalized growth (S. cerevisiae deletion strains, locus YPL241C, strain CIN2, stronger effect = lower value): 0.998
normalized growth (S. cerevisiae deletion strains, locus YPR119W, strain clb2, stronger effect = lower value): 1
normalized growth (S. cerevisiae deletion strains, locus YPR141C, strain kar3, stronger effect = lower value): 0.994
normalized growth (S. cerevisiae deletion strains, locus YPR163C, strain tif3, stronger effect = lower value): 1.02
normalized growth (S. cerevisiae deletion strains, locus YPR167C, strain met16, stronger effect = lower value): 0.987
normalized growth (S. cerevisiae deletion strains, strain wtn01, stronger effect = lower value): 0.959
normalized growth (S. cerevisiae strains, strain wild type, stronger effect = lower value): 0.995
